# Measured values: ChEMBL document CHEMBL2218924, “A broad activity screen in support of a chemogenomic map for kinase signalling research and drug discovery” (Biochem J, 2013)
# Target: Serine/threonine-protein kinase 24 (Homo sapiens) (UniProt Q9Y6E0)
# Settings: at 1 µM
# Serine/threonine-protein kinase 24 (Homo sapiens), sequence (Q9Y6E0 whole entry, looked up): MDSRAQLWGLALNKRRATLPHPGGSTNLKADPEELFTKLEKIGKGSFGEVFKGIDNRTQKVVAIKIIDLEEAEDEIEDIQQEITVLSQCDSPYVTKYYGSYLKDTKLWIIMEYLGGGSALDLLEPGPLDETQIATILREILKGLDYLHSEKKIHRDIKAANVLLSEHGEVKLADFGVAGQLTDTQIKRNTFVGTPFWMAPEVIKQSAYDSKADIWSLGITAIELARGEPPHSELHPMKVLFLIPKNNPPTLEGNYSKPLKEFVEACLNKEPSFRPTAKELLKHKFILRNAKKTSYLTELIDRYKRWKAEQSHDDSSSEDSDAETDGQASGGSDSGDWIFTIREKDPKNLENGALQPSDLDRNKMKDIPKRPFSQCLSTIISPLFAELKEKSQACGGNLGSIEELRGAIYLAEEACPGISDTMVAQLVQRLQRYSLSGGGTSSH
row,Structure (SMILES),residual activity [%]
1,CO[C@H]1C[C@@H]2CC[C@@H](C)[C@@](O)(O2)C(=O)C(=O)N2CCCC[C@H]2C(=O)O[C@H]([C@H](C)C[C@@H]2CC[C@@H](O)[C@H](OC)C2)CC(=O)[C@H](C)/C=C(\C)[C@@H](O)[C@@H](OC)C(=O)[C@H](C)C[C@H](C)/C=C/C=C/C=C/1C,64
2,Nc1nc(Nc2ccc(S(N)(=O)=O)cc2)nn1C(=S)Nc1c(F)cccc1F,0
3,O=C1NC(=O)/C(=C\c2ccc3nccnc3c2)S1,57
4,COc1ccc(CNc2nc(N(CCO)CCO)nc3c2ncn3C(C)C)cc1,65
5,COc1ccc(C(=O)Nc2sc3c(c2C(N)=O)CCCC3)cc1OC,68
6,O=C(Nc1cccc(Nc2cc(Nc3cccc(C(F)(F)F)c3)ncn2)c1)C1CC1,69
7,Oc1ccc(Nc2nc(-c3ccc(Cl)cc3)cs2)cc1,94
8,COc1ccc(OC)c2c(=S)c3ccccc3[nH]c12,80
9,O=C1Nc2cc(Br)ccc2/C1=C1/Nc2ccccc2/C1=N\O,62
10,Nc1cccc(-c2cc3c(Oc4cccc(O)c4)ncnc3[nH]2)c1,65
11,Oc1n[nH]c2nnc(-c3c(-c4ccccc4)nn4ccccc34)cc12,72
12,COc1cccc(-c2cc(=O)c3ccccc3o2)c1N,91
13,Cc1nc2cc3nc(-c4cccs4)cnc3cc2n1C,90
14,O=Nc1c(-c2c(O)[nH]c3ccccc23)[nH]c2ccccc12,42
15,O=C1c2ccccc2-[n+]2ccc3c([nH]c4ccccc43)c21,71
16,CNc1cc2c(Nc3cccc(Br)c3)ncnc2cn1,76
